# Screening results: PubChem, National Center for Advancing Translational Sciences (NCATS)
# hNpr1 antagonist: blocks ANP-stimulated signaling of human Npr1 receptor | HEK293 hNpr1 GloSensor cGMP, ANP-stimulated luminescence | Potency, µM (doses to about 46.3 µM), inactives show top-dose activity change, negative = inhibition, most hits filed as inhibitors | actives 1.6% (n = 76,000) | AID 1347048; calls by dose curve; also: nearly all actives have a fitted effect of over 60% in size
#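 Compound pre-incubated 30 min at room temperature on GloSensor-loaded HEK293 cells stably carrying hNpr1 and the pGS-40F cGMP biosensor. Stimulation uses hNppA at 0.1 nM final; luminescence is taken at baseline and 20 min post-agonist.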
# NIH3T3 tox: kills NIH 3T3 cells | NIH 3T3 viability, CellTiter-Glo ATP luminescence, 48-72 h | Potency, µM (series often up to 96.7 µM), without a hit: at the highest dose activity change, negative = cytotoxicity, hits mostly inhibitors | actives 4.3% (n = 94,000); also: nearly all actives have a fitted effect of over 55% in size
#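 ATP-dependent luminescence (CellTiter-Glo) served as the viability signal for NIH 3T3 cells treated with compound for 48 or 72 hr at 37 °C.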
# GPT2 inhibitor: GPT2 alanine aminotransferase inhibition; Q8TD30; Recombinant GPT2, coupled pyruvate oxidase/HRP Amplex Red fluorescence; Potency, µM (top dose mostly 57.7 µM), without a hit: top-dose activity change, negative = inhibition, usual class: inhibitors; actives 0.25% (n = 100,000); AID 1671188; also: nearly all actives have a fitted effect of over 60% in size
# Target sequence (Q8TD30 whole entry, looked up): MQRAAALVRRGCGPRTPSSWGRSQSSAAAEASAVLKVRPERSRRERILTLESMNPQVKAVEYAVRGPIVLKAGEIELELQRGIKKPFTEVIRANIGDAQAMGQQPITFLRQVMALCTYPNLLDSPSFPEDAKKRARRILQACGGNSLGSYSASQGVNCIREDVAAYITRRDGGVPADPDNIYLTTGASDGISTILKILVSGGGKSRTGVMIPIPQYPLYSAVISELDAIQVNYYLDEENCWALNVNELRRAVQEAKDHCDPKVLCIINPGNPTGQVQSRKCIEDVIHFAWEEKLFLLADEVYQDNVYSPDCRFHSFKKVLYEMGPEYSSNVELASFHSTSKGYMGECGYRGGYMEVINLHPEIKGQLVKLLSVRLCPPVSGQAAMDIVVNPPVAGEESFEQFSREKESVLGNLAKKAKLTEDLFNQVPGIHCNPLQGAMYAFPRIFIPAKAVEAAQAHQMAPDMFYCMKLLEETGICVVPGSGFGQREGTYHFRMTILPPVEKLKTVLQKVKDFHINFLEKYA
#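 Fluorescence of coupled pyruvate oxidase/HRP/Amplex Red system (50uM Amplex, 30 min, dark) reports pyruvate formed by GPT2. Enzyme reaction: 10ng/uL GPT2, 2mM L-alanine, 250uM a-KG, 30 min room temperature, pH 7.5; 50uM AOA control.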
# FLuc inh: inhibitors of firefly (Photinus pyralis) luciferase | P08659 | purified P. pyralis luciferase, luminescence, biochemical | Potency, µM (series often up to 115 µM), usual class: inhibitors | actives 2.5% (n = 76,000) | AID 1347043; also: nearly all actives have a fitted effect of over 65% in size
#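 Cell-free enzyme assay, 10nM P. pyralis luciferase, luciferin and ATP each at 10uM. Inhibition profiled over a 6-point titration, read as luminescence.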
# HEK cytotox: HEK 293 cell cytotoxicity | HEK 293 viability, ATP luminescence (CellTiter-Glo), 48-72 h | Potency, µM (top dose mostly 115 µM), without a hit: at the highest dose activity change, negative = cytotoxicity, usual class: inhibitors | actives 6.6% (n = 94,000) | AID 1345083; also: nearly all actives have a fitted effect of over 60% in size
#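 Pintool-delivered compounds were incubated with HEK 293 cells (250 cells/well) at 37 degree Celsius for 48 or 72 hr. ATP-dependent luminescence (CellTiter-Glo) then reported remaining viable cells.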
# Starred values were filed as active, the others as inactive; i = inactive; ? = inconclusive; . = no result shown; [ ] = dose if it differs, or a comment. Sampled rows, rich in hits. Any-hit rate of the full collection: about 10%. Unless noted, calls follow the shape of the dose curve; as a rule, active = well fitted curve in the direction sought with a large enough effect; inconclusive = small, poorly fitted or top-dose-only effect, or another doubt; inactive = no such curve, though single readings can be large; an effect the other way counts as inactive or inconclusive. % is scaled to controls: 0 for no effect and ±100 for the full control effect; potency is read from the fitted curve at half-maximal effect.
SMILES,hNpr1 antagonist,NIH3T3 tox,GPT2 inhibitor,FLuc inh,HEK cytotox
COc1ccc(-c2cc(N3CCC(NC(=O)c4ccccc4F)CC3)n[nH]2)cc1,-21%,?,-18%,i,?
COc1ccnc(-c2nnc3ccc(N4C[C@@H](C)O[C@@H](C)C4)nn23)c1,6%[70.6 µM],32µM*,0%[88.5 µM],i,?
CC(=O)N1CCN(C(=O)c2cc(-c3ccccc3C(F)(F)F)nc3c2cnn3C)CC1,.,-14%,.,.,1%
Cc1cccc(C(=O)N2CCC(c3noc(COc4cccnc4)n3)CC2)c1,4%,?,i,i,?
COc1ccc(OC)c(S(=O)(=O)N2CC(CNC(=O)C3CC3)C3(CCCCC3)C2)c1 (centres undefined),.,-34%,i,.,?
CSc1ccc(-c2cccc(CN3CCC(NC(=O)c4cccc(Cl)c4)CC3)c2)cc1,.,-15%,.,.,-15%
CC(=O)Nc1cc(C2CCCC2)nn1C,.,-20%[174 µM],i,.,-10%[230 µM]
Cc1ccc(C(=O)N2CC(N3C(=O)c4c(c(C)nn4-c4ccccc4)C3C)C2)cc1 (centres undefined),.,-28%,.,.,-19%
COc1cc(-c2nc(-c3c(C)noc3C)cc3c2cc(C)n3CCN(C)C)ccn1,3%[70.6 µM],?,-2%[88.5 µM],i,71µM*
CN(C)CCNC(=O)c1nc2nc(-c3ccccc3)c(-c3ccc(Cl)cc3)cc2n1C,-4%[70.6 µM],25µM*,-4%[88.5 µM],i,40µM*
Cc1cn2nc(C(=O)NCc3ccc(C(F)(F)F)cc3)cc2c(N2CCCC2)n1,-10%,?,i,i,45µM*
O=C(CN1C(=O)NC(c2ccccc2Cl)C2=C1COC2=O)Nc1ccc(F)cc1F (centres undefined),0%,-6%,3%,i,?
CC(=O)N1CCC(C(=O)N2CCC(c3nc4ncccc4[nH]3)CC2)C1 (centres undefined),.,3%,i,.,-4%
Fc1ccc(C(c2ccc(F)cc2)N2CCN(CC=Cc3ccccc3)CC2)cc1,.,.,4.3µM*,.,.
CNC(=O)c1cc(C)nc2onc(C3CCN(C(=O)c4ccc(Cl)nc4)CC3)c12,.,1%,.,.,i
Clc1cc(NCc2ccccc2Cl)n2nccc2n1,?,20µM*,-12%[88.5 µM],i,?
O=C(C[C@@H]1CCNC[C@@H]1Cc1cc(CC2CCCCC2)on1)NCc1ccco1,?,100µM*,i,i,45µM*
O=C(CN1C(=O)NC(c2ccc(Cl)cc2)C2=C1COC2=O)Nc1ccc2c(c1)CCC2 (centres undefined),-29%,25µM*,4%,i,22µM*
O=C1CC2(CCN(Cc3ccccc3)CC2)Oc2ccccc2N1c1ccccc1,3%,-24%,3%,i,?
CC1(c2noc(-c3ccccn3)n2)CCN(C(=O)CCc2nc3ccc(Cl)cc3[nH]2)CC1,-16%,?,4%,i,50µM*
Cc1sc2ccn(CC(C)C)c(=O)c2c1C(=O)N1CCC(C)CC1,8%,-1%,i,i,45µM*
O=C(C1CCCC1)N1CCN(c2nccc(Nc3ccccc3Cl)n2)CC1,.,14µM*,i,.,?
O=C(c1ccc(F)cc1)N1CCC2(CC1)CCN(CCc1ccccc1)c1ccccc1O2,0%,?,i,i,40µM*
COc1ccnc(-c2nnc3ccc(N4CCc5ccccc5CC4)nn23)c1,5%[70.6 µM],50µM*,-13%[88.5 µM],i,56µM*
COc1ccccc1-c1[nH]nc2ncc(-c3ccnc(C)c3)nc12,-1%[70.6 µM],?,-1%[88.5 µM],i,?
SMILES,hNpr1 antagonist,NIH3T3 tox,GPT2 inhibitor,FLuc inh,HEK cytotox
Cc1ccccc1NC(=O)Cn1c(=O)n(-c2ccccc2)c(=O)c2c1cc(C)n2C,1%,i,i,i,3%
COC(=O)c1ccc2nc(C[C@@H]3C[C@@H](C(C)C)[C@H](CNC4CCN(C(C)=O)CC4)C=C3C)[nH]c2c1,1%,?,i,i,?
O=C(Nc1ccc(F)cc1)c1ccc2nc(-c3cccnc3Cl)oc2c1,.,?,-7%[88.5 µM],.,?
CN1CCCCC(CC(=O)N2CCN(c3ccc(F)cc3)CC2)C1=O (centres undefined),.,-4%,i,.,3%
COc1ccc(-c2noc(-c3cccn3CC(=O)Nc3ccccc3C)n2)cc1F,2%,-1%,i,i,-10%
O=C(NCc1ccccc1Cl)C1CCCN(c2ccnc3ccnn23)C1 (centres undefined),.,?,-13%[88.5 µM],.,?
CNC(=O)[C@H]1C[C@H](Oc2cccnc2)CN1S(=O)(=O)Cc1ccccc1F,-8%,-15%,1%,i,2%
COc1ccc(-c2ccc3ncc(Nc4ccc5c(c4)OCCO5)n3n2)cc1OC,-17%[70.6 µM],?,i,20µM*,45µM*
Cc1csc(Nc2ccc3c(n2)CN(Cc2ccc(F)cc2)C(=O)CO3)n1,?,?,i,i,8.9µM*
CCN1CCN(C(=O)c2cn3cc(-c4ccccc4)sc3n2)CC1,.,?,i,.,-25%
Cc1cc(C)n(CCC(=O)N2CC(Oc3ccc(-c4nc(-c5ccccc5)no4)cc3)C2)n1,0.4µM*,?,-8%,?,32µM*
CCOc1ccc(CC(=O)N2CCCN(C)c3ccccc32)cc1,-8%,?,-4%,i,89µM*
COCC(=O)Nc1ccc([C@@H](O)[C@H]2COCC(=O)N2Cc2ccc(F)cc2)cc1,2%[70.6 µM],-3%[138 µM],-7%[88.5 µM],i,i
CC(=O)N[C@@H]1C=C[C@@H](c2c(C)nn(-c3ccc(C)c(Cl)c3)c2C)C1,?,79µM*,2%[88.5 µM],?,?
C#CCNC(=O)[C@@H]1Cc2cn(Cc3cccnc3)c3cccc(c23)[C@H](CC(C)C)N1,-1%[70.6 µM],79µM*,-22%[88.5 µM],i,56µM*
O=C1CCCCC(C(=O)NCc2ccc3c(c2)OCO3)N1 (centres undefined),4%,i,i,i,8%
CN(C)CCNC(=O)c1nc2nc(-c3ccccc3)c(-c3ccccc3O)cc2n1C,?,79µM*,3%[88.5 µM],i,?
O=C(NCCc1ccc(Cl)cc1)c1nc2sccn2c1Br,16%,-15%,i,18µM*,-21%
